Screening results from PubChem BioAssay.
Rows were chosen to be rich in hits. Some 8.7% of all compounds tested hit in one or more screens of this group.
AMA1 RON2 block = inhibitors of Plasmodium falciparum AMA1-RON2 interaction; AlphaScreen AMA1-biotinylated RON2 peptide binding; Potency, µM (titrated, usually from 58.2 µM), inactives show at the highest dose activity change, negative = inhibition, actives largely listed as inhibitors; 360,000 tested, 0.2% active; AID 720542;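 further: 0% = vehicle wells and -100% = peptide control; nearly all actives have a fitted effect of over 45% in size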
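AMA1 (3D7) with his tag at 25 nM final met compounds first, then biotinylated RON2 peptide at 25 nM; detection used donor plus acceptor beads, 10 µg/mL apiece, read by AlphaScreen after 30 min at room temperature.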
Vaccinia Venus = inhibitors of vaccinia virus (Venus reporter). 330,000 tested, 0.46% active. Potency, µM (highest dose often 36.5 µM), inactives show at the top dose activity change, negative = inhibition, actives largely listed as inhibitors. Vaccinia virus Venus reporter expression, fluorescence; calls by dose curve; tested in A549 cells; further: nearly all actives have a fitted effect of over 30% in size
Pf growth 48h = inhibits P. falciparum growth in the first generation, 48 h. P. falciparum luciferase growth in erythrocytes, 48 h. 310,000 tested, 5.9% active. Potency, µM (highest dose often 28.7 µM), inactives show at the top dose activity change, negative = inhibition, usual class: inhibitors. AID 504832
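Growth was read as firefly luciferase luminescence after a 48 h, 37 C, 5% CO2 exposure of compounds to reporter-bearing P. falciparum cultures (0.1% parasitemia, 2% hematocrit final) in Albumax-supplemented RPMI 1640.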
Pf growth 96h = P. falciparum growth inhibition at 96 hour, primary screen for plastid delayed-death inhibitors | P. falciparum luciferase reporter growth, 96 h | Potency, µM (titrated, usually from 28.7 µM), inactives show top-dose activity change, negative = inhibition, usual class: inhibitors | 320,000 tested, 6.9% active | AID 504834
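Compounds incubated with erythrocytes infected by luciferase-expressing P. falciparum (2% hematocrit, 0.05% parasitemia final) for 96 hours, 37 C in 5% CO2. Growth inhibition scored as decreased luciferase luminescence.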
Vaccinia mCherry = inhibitors of vaccinia virus infection (mCherry reporter signal); Vaccinia virus mCherry reporter infection, fluorescence; Potency, µM (highest dose often 36.5 µM), without a hit: at the highest dose activity change, negative = inhibition, actives largely listed as inhibitors; 310,000 tested, 0.63% active; calls by dose curve; tested in A549 cells; further: nearly all actives have a fitted effect of over 35% in size
* = called active by the depositor; i = inactive; ? = inconclusive; . = no result given; ! = repeats disagree; [ ] = remark or other dose. Unless noted, the call rests on the fitted dose curve; in most records, active means well fitted curve in the direction sought with a large enough effect; inconclusive means small, poorly fitted or top-dose-only effect, or another doubt; inactive means no such curve, though single readings can be large; an effect the other way counts as inactive or inconclusive. Unless noted, on the % scale 0 is the no-effect control and ±100 the full control effect; potency means the concentration at half of the fitted maximal effect.

SMILES | AMA1 RON2 block | Vaccinia Venus | Pf growth 48h | Pf growth 96h | Vaccinia mCherry
COc1cc2c(cc1OC)CN(C(=O)CN1CCN(S(=O)(=O)c3ccccc3)CC1)CC2 | -6% | . | ? | 13µM* | .
Cc1ccc(C2=NCCn3c2c2ccc([N+](=O)[O-])cc2[n+]3[O-])cc1 | 10% | ? | ? | ? | ?
Cc1cc(C(=O)Nc2cc(Br)ccc2O)on1 | -2% | . | 5.2µM* | 6% | .
CCOc1ccc(NCc2nnc(SCc3ccc(Cl)cc3)n2-c2ccccc2)cc1 | 32µM* | ? | ? | 26% | -19%
CCN(CC)S(=O)(=O)c1ccc2[nH]cc(C(=O)NC3CC3)c(=O)c2c1 | -1% | . | -7% | 0.47µM* | .
COC(=O)c1cccc(Cn2c(Cl)c(/C=N/NC(=O)c3ccco3)sc2=O)c1 | 12% | . | 9.3µM* | 8.3µM* | .
COCCNC(=O)CCCn1c(=O)[nH]c2ccsc2c1=O | . | 1% | . | . | -4%
O=C(c1cccs1)N(Cc1ccco1)c1nc(-c2ccc(F)cc2)cs1 | 0% | -6% | 13µM* | -12% | i
CC(=O)c1ccc(NC(=O)CSc2nnc3ccc(-c4ccc(Br)cc4)nn23)cc1 | . | -20% | . | . | -9%
O=C(Nc1ccccc1)/C(=C\c1cccs1)NC(=O)c1ccccc1 | -1% | -3% | 20% | 1.5µM* | -5%
COc1ccc(-c2noc(N3CCC(C(=O)N4CCN(c5ccccc5F)CC4)CC3)n2)cc1 | . | -23% | . | . | -29%
Cc1cc(C)nc(SCC(=O)N/N=C/c2cccn2-c2cccc(C(F)(F)F)c2)n1 | -11% | . | 9.3µM* | 13µM* | .
Cc1ccc(/C(=C\CN2CCCC2)c2ccccn2)cc1 | 3% | -14% | -19% | 13µM*! | -4%
COc1cccc(/C=C/C(=C2/C(=O)N(c3ccccc3)N=C2C)c2ccccc2)c1OC | -16% | -1% | 17% | ? | -14%
COc1ccc(C)c2sc(N(CCCN(C)C)C(=O)c3ccc4c(c3)OCCO4)nc12 | -1% | ? | 9.3µM* | 8.3µM* | -21%
O=C(NCc1ccc(Cl)cc1)c1noc2c1CCCCC2 | -13% | -14% | 43% | 9.3µM* | -4%
COc1ccc(N(CC(=O)N2CCN(c3cccc(C)c3C)CC2)S(=O)(=O)c2c(C)noc2C)cc1 | -2% | -16% | 8.3µM* | 13µM* | -17%
COc1ccc(NC(=O)CSc2nc(-c3ccccc3)cc(-c3cc(OC)c(OC)c(OC)c3)c2C#N)c(OC)c1 | . | -6% | . | . | i
CCCNS(=O)(=O)c1ccc(CCC(=O)Nc2cc(Cl)ccc2Oc2ccccc2)cc1 | 3% | ? | 13µM* | -4% | .
CCOC(=O)c1csc(N/N=C2\CCCc3ccccc32)n1 | 34% | -16% | . | ? | ?
COc1cccc(OCC(=O)O)c1 | 13% | 0% | 71% | 24% | 8%
Cc1ccc(SCCNC(=O)c2ccc(C)c([N+](=O)[O-])c2)cc1 | -12% | -20% | -17% | -21% | 5%
COc1ccc(CCN2CN(S(=O)(=O)c3ccccc3)c3nc4ccccc4nc32)cc1 | -14% | -6% | 12µM* | 10µM* | -16%
COc1ccccc1NS(=O)(=O)c1ccc(NC(=O)CCNC(=O)c2ccco2)cc1 | 4% | -9% | ? | 8.3µM* | -5%
CC(C)CN=C(NS(=O)(=O)c1ccccc1)C(Cl)(Cl)Cl | 17%[2.32 µM] | ? | 2.6µM* | 10µM* | ?
SMILES | AMA1 RON2 block | Vaccinia Venus | Pf growth 48h | Pf growth 96h | Vaccinia mCherry
O=C1NC(=Nc2ccccc2)SC1Cc1ccccc1 (stereo unspecified) | 1% | -3% | 69% | -3% | -13%
CCCN1CCN(C(=O)Cn2ncc3c4ccccc4n(Cc4cccc(Cl)c4)c3c2=O)CC1 | . | -13% | . | . | -10%
Cc1ccc2cc(C(c3nnnn3C3CCCC3)N(Cc3ccco3)Cc3cccs3)c(=O)[nH]c2c1 (stereo unspecified) | -12% | . | . | ? | .
CNc1cc(CSC)nc(SCc2ccc(Cl)cc2Cl)n1 | ? | -21% | ? | ? | -33%
CC(=O)NCCCNC(=S)NCCCN(Cc1ccc(Cl)cc1)c1ccc(Br)cn1 | . | 11µM* | . | . | ?
Cc1cccc(C(=O)NCc2nnc(SCC(=O)NC3CCCC3)n2C)c1 | 1% | -5% | 18% | 7% | -2%
C=CCn1nc([N+](=O)[O-])nc1Sc1cccc2cccnc12 | -10% | 8.9µM* | -27% | 34% | 7.9µM*
NC(Cc1ccc(C(F)(F)F)cc1)c1csc(NC(=O)Nc2ccccc2Cc2ccccc2)n1 (stereo unspecified) | 71% | 13µM* | . | . | 11µM*
C=CCC[C@@H](Cc1ccc(F)cc1)C(=O)OC[C@@H](NC(=O)[C@@H](CC=C)CC(=O)N[C@@H](CO)Cc1ccccc1)C(C)(C)C | 0% | ? | . | . | i
COCCn1c(N)c(N(Cc2ccccc2)C(=O)c2ccc3ccccc3c2)c(=O)[nH]c1=O | 1% | -1% | 10µM* | ? | i
Cc1cccc(N2CCN(C(=O)c3cc4ccc5cccnc5c4[nH]3)CC2C)c1 (stereo unspecified) | . | -7% | . | . | -6%
Cc1ccc(-c2nnc(N3CCN(C(=O)COc4cccc(C)c4)CC3)c3ccccc23)cc1 | -10% | ? | 8.3µM* | 13µM* | ?
Cn1c(CN2CCN(C(=O)c3ccc(F)cc3)CC2)nc2cc([N+](=O)[O-])ccc21 | -15% | -25% | ? | 13µM* | ?
Cc1onc(-c2cccc(Cl)c2Cl)c1C(=O)O/N=C(\N)c1ccc([N+](=O)[O-])o1 | -23% | ? | ? | 10µM* | ?
CCCNS(=O)(=O)c1cccc(C(=O)OCc2cc(=O)oc3cc(OC)ccc23)c1 | -3% | -28% | ? | ? | ?
CCOC(=O)Nc1ccc2c(c1)N(C(=O)N(CC)CC)c1ccccc1CC2 | 5%[11.6 µM] | -17% | 12µM* | ? | i
Cc1cc(NC(=O)CSc2ncc(C(=O)Nc3ccc(C)c(C)c3)c(=O)n2C)no1 | . | -13% | . | . | i
O=[N+]([O-])c1cc(-c2nc(-c3ccccc3)no2)ccc1N1CCOCC1 | . | 0% | . | . | -6%
Cc1ccc(Cl)cc1NC(=O)Nc1nnc(N(C)Cc2ccccc2)s1 | . | -22% | . | . | -28%
CC1(C)CC(=O)C2=C(C1)Oc1nc3ccccc3cc1C2C(C#N)C#N (stereo unspecified) | -6% | 11µM* | 0.66µM* | -1% | ?
COc1ccc(-c2csc3nc(-c4ccc(F)cc4)oc(=O)c23)cc1OC | . | -4% | . | . | -5%
